This note sets out measurements from ChEMBL document CHEMBL1157539, “Thousands of chemical starting points for antimalarial lead identification” (Nature, 2010).

By Inhibition is commonly meant the change of the read-out against control, counted positive when it falls. Read a high Inhibition as strong suppression.

Holding throughout (type): functional
The test system of assay [1] is Plasmodium falciparum. The assay is described as follows: GSK_TCMDC: Inhibition of Plasmodium falciparum 3D7 in whole red blood cells, using parasite LDH activity as an index of growth. Test compounds present at 2uM.
Assay [2] deals with Plasmodium falciparum. The assay is described as follows: GSK_TCMDC: Inhibition of Plasmodium falciparum Dd2 in whole red blood cells, using parasite LDH activity as an index of growth. Test compounds present at 2uM.
In another assay the test system is HepG2. The experiment in a line: GSK_TCMDC: Percent inhibition of human HepG2 cell line. Test compounds present at 10uM.

As for `O=C(NCc1ccc(Cl)cc1)c1ccc(C(=O)NCC2CCCN2CC2CCCCC2)cc1.O=C(O)C(F)(F)F` (stereo unspecified), the Inhibition with Plasmodium falciparum [1] is reported as 97%; with Plasmodium falciparum [2] it was 10%; in the assay on HepG2 it was 21%.
With `CCCc1cc(C(=O)N[C@@H](Cc2ccccc2)[C@H](O)CNC(C)C)c(F)c(N2CCCC2=O)c1`, the Inhibition turned out to be 90% in the assay with Plasmodium falciparum [1], 22% in the assay with Plasmodium falciparum [2] and 0% with HepG2.
The like results for `O=C(NC1CCN(Cc2ccccc2)CC1)c1ccc(-c2nc3cc(F)c(F)cc3[nH]2)s1` were, in that order, 100%, 97% and 6%.
On to `CCOc1c(OC)ccc2c1CCN(CCN1CCC(NC(=O)c3ccc(-c4cccc(C(F)(F)F)c4C(F)(F)F)cc3)CC1)C2`, for which the Inhibition was found to be 100% with Plasmodium falciparum [1], 57% in the assay on Plasmodium falciparum [2] and 30% in the assay on HepG2.
The like results for `CCOc1ccc(-c2cc3nc(C4CCNCC4)c(C(=O)Nc4ccc(C)cc4Cl)cn3n2)cc1.Cl` were, in that order, 95%, 22% and 63%.
The like results for `COc1ccc(-c2cc(C(=O)N[C@@H](CC3CCCCC3)C(=O)NC3CCCc4ccccc43)ccc2O)cc1` (stereo partly specified) were, in that order, 98%, 97% and 7%.
Consider `NC1CCN(Cc2cccc(-c3cccc(-c4nc5ccccc5[nH]4)c3)c2)C1.O=C(O)C(F)(F)F` (stereo unspecified), for which the figures for the Inhibition in the assay with Plasmodium falciparum [1], in the assay with Plasmodium falciparum [2] and in the assay with HepG2 were 100%, 0% and 14%, respectively.
On to `CC(=O)NCCNc1nccc(N2CCc3ncnc(Nc4ccc(OCc5cccc(F)c5)c(Cl)c4)c3C2)n1`, for which the values for the Inhibition in the assay on Plasmodium falciparum [1], in the assay on Plasmodium falciparum [2] and with HepG2 were 100%, 100% and 10%, respectively.
Regarding `CC(C)(CNCc1ccc(C(F)(F)F)cc1)c1nc(-c2ccc(Cl)c(O)c2)c(-c2ccncc2)[nH]1.Cl`, the figures for the Inhibition in the assay on Plasmodium falciparum [1], with Plasmodium falciparum [2] and in the assay with HepG2 were 100%, 98% and 42%, respectively.
The like results for `COc1ccc(NC(=O)/C=C/c2ccccc2Cl)cc1OCCN1CCC(Cc2cc3ccccc3[nH]2)CC1.Cl` were, in that order, 92%, 8% and 56%.
The like results for `O=C(CCc1ccccc1)NC(c1ccc(Cl)cc1)c1ccc2cccnc2c1O` (stereo unspecified) were, in that order, 95%, 49% and 59%.
Take `CCOc1cc(C(=O)Nc2cccnc2)ccc1-c1nc2cc(Cl)c(Cl)cc2[nH]1`: the Inhibition in the assay with Plasmodium falciparum [1] is 100%; with Plasmodium falciparum [2] it was 70%; with HepG2, 9%.
Turning to `Cc1cc(NC(=O)c2cccs2)ccc1OC1CCN(Cc2ccccc2)CC1.O=C(O)C(F)(F)F`, the Inhibition is reported as 95% in the assay with Plasmodium falciparum [1], 91% with Plasmodium falciparum [2] and 10% in the assay with HepG2.
For the compound `OC(CNCc1cccc(Oc2ccc(Cl)cc2)c1)c1cc(C(F)(F)F)cc(C(F)(F)F)c1` (stereo unspecified), the Inhibition in the assay on Plasmodium falciparum [1] is reported as 99%; with Plasmodium falciparum [2], 100%; with HepG2, 0%.
On to `CN1CCN(Cc2ccc(-c3cccc(-c4nc5ccccc5[nH]4)c3)cc2)CC1.O=C(O)C(F)(F)F`, for which the figures for the Inhibition in the assay on Plasmodium falciparum [1], with Plasmodium falciparum [2] and in the assay with HepG2 were 93%, 6% and 21%, respectively.
The like results for `COc1ccc(NC(=O)[C@H](Cc2ccccc2)Nc2cc(C)nc(NCc3ccccc3C)n2)cc1.O=C(O)C(F)(F)F` were, in that order, 100%, 71% and 16%.
The like results for `Br.CC(C)(Cc1ccc(Cl)cc1)NCCCCCCNCCc1ccc(O)c(O)c1` were, in that order, 90%, 0% and 45%.
Regarding `Cc1cc(-c2ccc(CNCc3ccsc3)cc2)ccc1S(=O)(=O)NCCN1CCCC1.O=C(O)C(F)(F)F`, the Inhibition in the assay with Plasmodium falciparum [1] came to 99%; in the assay on Plasmodium falciparum [2], 49%; in the assay with HepG2 it was 57%.
For the compound `CN1CCC(NCCS(=O)(=O)c2cccc(Nc3ccc(-c4cccc(F)c4)cn3)c2)CC1`, the results for the Inhibition with Plasmodium falciparum [1], in the assay on Plasmodium falciparum [2] and in the assay on HepG2 were 99%, 0% and 27%, respectively.
Take `COc1cccc(NC(=O)Nc2cc(C)nc3ccccc23)c1`: the Inhibition was determined as 100% in the assay on Plasmodium falciparum [1], 48% in the assay on Plasmodium falciparum [2] and 2% in the assay with HepG2.
The like results for `CCNC(=O)c1cc(S(=O)(=O)N2CCN(c3ccccn3)CC2)cs1` were, in that order, 97%, 94% and 7%.
The like results for `COc1ccccc1-c1ccc(C(=O)NCC2CCCN(Cc3cccc(C(F)(F)F)c3)C2)s1.O=C(O)C(F)(F)F` (stereo unspecified) were, in that order, 81%, 37% and 18%.
The like results for `CSCCCN1CCC(O)(c2ccc3oc(C(=O)Nc4ccc5sc(C)nc5c4)cc3c2)CC1` were, in that order, 100%, 69% and 10%.
Consider `O=C(NCCN1Cc2ccccc2C1=O)c1ccc(Oc2ccc(C(=O)NCCN3Cc4ccccc4C3=O)cc2)cc1`, for which the Inhibition in the assay with Plasmodium falciparum [1] was 99%; in the assay on Plasmodium falciparum [2] it was 95%; with HepG2, 27%.
The like results for `Cc1nnsc1C(=O)Nc1cccc(-c2ccc(-c3nc4cc(F)ccc4[nH]3)s2)c1` were, in that order, 89%, 22% and 62%.
For `Cc1nc2nc(N)nc(N)c2c(C)c1Cc1ccccc1.Cl`, the Inhibition is 95% in the assay on Plasmodium falciparum [1], 0% in the assay with Plasmodium falciparum [2] and 62% in the assay with HepG2.
The like results for `COc1cc(NC(=O)c2sc(-c3ccc(Cl)cc3)cc2NC(=O)CN2CCCC2)ccc1OCCN1CCCC1.Cl` were, in that order, 86%, 79% and 29%.
